In PubChem BioAssay (NCATS) one finds Potency data, which are given here for 40 molecules.

Values joined by “and” are separate entries in the source; they are usually repeats but may differ in a detail not shown here. Equal entries are not always repeated. Results filed as inconclusive are left out. Active and inactive are the calls of the source. Calls come from the whole dose curve; as a rule, active = well fitted cell-killing curve with a large enough effect; inconclusive = small, poorly fitted or top-dose-only effect; inactive = no such curve, though single readings can be large or run the other way.
Potency is the fitted concentration of half-maximal effect.

A short description of the assay: qHTS of pediatric cancer cell lines to identify multiple opportunities for drug repurposing: Primary screen for SK-N-MC cells (AID 1347093). Particulars: SK-N-MC viability, CellTiter-Glo luminescence, 48 h; series mostly up to 46 µM. From the text:
Drug repurposing or repositioning has been offered as a strategy for drug development in oncology programs. This approach has special potential for childhood cancers and other rare or orphan diseases, where the expected return on new drug development has been a disincentive to pharmaceuticals.
In this project we exploit the poly-pharmacology of drugs to discover new indications via phenotypic screening of a panel of 19 well-characterized cell lines derived from solid tumors seen in children and adolescents. The goal is to identify approved drugs with previously unrecognized anticancer properties that has the potential to reveal new mechanisms and biological processes involved in carcinogenesis or drug resistance. We employed a titration-based paradigm (quantitative high-throughput screening or qHTS), where all compounds were tested at multiple concentrations for their effect on cell viability. Concentration-response curves (CRCs) were derived directly from the primary screen, and both potency and efficacy values were used to identify compounds with robust bioactivity profiles. We screened the NIH Chemical Genomics Center (NCGC) Pharmaceutical Collection (NPC) and Mechanism Interrogation Plate (MIPE) small molecule collections of approved and investigational compounds against these cell lines; and measured metabolically active cells after 48 hours of compound treatment as a proxy for cell viability.
Assay Submitter: Nathalia J. Martinez, National Center for Advancing Translational Sciences, National Institutes of Health, Rockville, MD, USA; email: natalia.martinez@nih.gov
[1] Shen, M et al. Quantitative high-throughput phenotypic screening of pediatric cancer cell lines identifies multiple opportunities for drug repurposing. Oncotarget 2017 Dec 19;9(4):4758-4772. PMID 29435139.
The cells were obtained from University of North Carolina (UNC), Pediatric Preclinical Testing Program (PPT), and Coriell Institute (CI).
qHTS cell viability assay:
Cells were assayed in growth media at a density of 500-1,000 cells/well. Five microliters of cells were dispensed into 1,536-well, white, solid-bottom, TC-treated plates (Greiner Bio One) using a multidrop dispenser and incubated at 37 degrees C, 5% CO2, under a humidified atmosphere for 5 hours. Twenty-three nanoliters of compounds and controls (neutral control DMSO or positive control bortezomib at final concentration of 2.3 µM) were subsequently transferred by Kalypsys pintool. For primary screens, the MIPE collection was tested at 11-point dilutions (final concentrations range from 0.78 nM to 46 µM) and the NPC collection at 8-point dilutions (final concentrations range from 0.59nM to 46 µM). Compounds tested in follow-up screens were assayed at 11-point dilutions. Cells were incubated for 48 hours, followed by addition of 3 uL of CellTiter-Glo (Promega). After a 15 min incubation at room temperature, samples were analyzed for luminescence intensity using a ViewLux High-throughput CCD imager equipped with clear filters.
Consider `Nc1cccc(S(=O)(=O)N2CCCN(S(=O)(=O)c3ccc4c(c3)OCCO4)CC2)c1`, for which the Potency result is “inactive”.

As for `C#Cc1cccc(Nc2ncnc3cc(OCCOC)c(OCCOC)cc23)c1`, the Potency was 1.05 µM (active) and 7.5 µM (active). As to `Cc1cc(Nc2nc(N[C@@H](C)c3ncc(F)cn3)ncc2Cl)n[nH]1`, the Potency is 3.72 µM (active). To `CCC(C)n1ncn(-c2ccc(N3CCN(c4ccc(OC[C@H]5CO[C@](Cn6cncn6)(c6ccc(Cl)cc6Cl)O5)cc4)CC3)cc2)c1=O` (stereo not given in full) belongs 1.48 µM (active).

As for `Cc1ccccc1C(OCCN(C)C)c1ccccc1` (stereo not given), the Potency entry was “inactive”. As to `CCCc1nc2c(C)cc(-c3nc4ccccc4n3C)cc2n1Cc1ccc(-c2ccccc2C(=O)O)cc1`, the Potency was 16.6 µM (active). Then `CCCCNc1cc(C(=O)O)cc(S(N)(=O)=O)c1Oc1ccccc1`, with “inactive”. Then `C[C@]12CCC(=O)C=C1CC[C@@H]1[C@@H]2[C@@H](O)C[C@@]2(C)[C@H]1CC[C@]2(O)C(=O)CO`, with “inactive”; and `N[C@@H]1CONC1=O`, with “inactive”. To `NC(=O)c1ccc(-c2nc(-c3ccc4c(c3)OCO4)c(-c3ccccn3)[nH]2)cc1` belongs “inactive”; to `CCOC(=O)C1=C[C@]2(CC)CCCN3CCc4c(n1c1ccccc41)[C@@H]32`, 13.2 µM (active).

Regarding `CC[C@@H](C)[C@H](NC(=O)[C@H](CC1CCCCC1)NC(=O)c1ccno1)C(=O)N1CCC2(CCc3ccccc32)CC1`, the Potency is 8.33 µM (active). To `CC(=O)NC(C)c1ccc(Oc2ccc(OC(C)C)cc2)cc1` (stereo not given) belongs 13.2 µM (active); to `Cc1cn[nH]c1`, “inactive”; to `COc1ccc(CCN2CCN(CCCc3ccccc3)CC2)cc1OC`, 18.7 µM (active). For `OCCC#Cc1nc(-c2ccc(F)cc2)c(-c2ccncc2)n1CCCc1ccccc1`, the Potency is 18.7 µM (active). Then `COc1ccc(C2=N[C@H](c3ccc(Cl)cc3)[C@H](c3ccc(Cl)cc3)N2C(=O)N2CCNC(=O)C2)c(OC(C)C)c1`, with 2.64 µM (active); and `COc1ccc([C@@H]2CC(=O)c3c(O)cc(O[C@@H]4O[C@H](CO[C@@H]5O[C@@H](C)[C@H](O)[C@@H](O)[C@@H]5O)[C@@H](O)[C@H](O)[C@@H]4O)cc3O2)cc1O`, with 16.6 µM (active); and `Nc1nccc(-c2ccc3noc(-c4ccc(Cl)cc4)c3c2)n1`, with 10.5 µM (active). To `C[C@H](NC(=O)Cc1cc(F)cc(F)c1)C(=O)N[C@@H]1C(=O)N(C)c2ccccc2-c2ccccc21` belongs 5.26 µM (active); to `CCCS(=O)(=O)Nc1ccc(F)c(C(=O)c2c[nH]c3ncc(Cl)cc23)c1F`, 4.18 µM (active). Then `CCC(C)N(C)C(=O)c1cc2ccccc2c(-c2ccccc2Cl)n1` (stereo not given), with “inactive”. For the molecule `Cc1csc(NC(=O)c2sc3nc4c(c(C(F)(F)F)c3c2N)CCC4)n1`, the Potency result is “inactive”. On to `COc1cc(Nc2ncc3c(n2)-c2ccc(Cl)cc2C(c2c(F)cccc2OC)=NC3)ccc1C(=O)O`, for which the Potency is 0.0743 µM (active).

For `c1ccc([C@H]2CN3CCSC3=N2)cc1`, the Potency entry is “inactive”. Turning to `CC(C)(C)NCC(O)c1ccc(O)c(CO)c1` (stereo not given), the Potency result was “inactive”. Consider `Cc1cc(-c2ccc(CC(=O)Nc3ccc(-c4cccnc4)cc3)cc2)ccn1`, for which the Potency was 9.35 µM (active). As to `Cc1oncc1C(=O)Nc1ccc(C(F)(F)F)cc1`, the Potency is 6.68 µM (active). With `Nc1ccc(S(=O)(=O)Nc2ccnn2-c2ccccc2)cc1`, the Potency result was “inactive”. For the molecule `COc1ccccc1[C@H](c1cccc2ccccc12)[C@@](C)(C#N)C(=O)N1CCC(c2cccc(C(F)(F)F)c2)CC1`, the Potency was 1.18 µM (active). Then `Cc1c(CCOc2ccc(C(=O)O)cc2)c2cc(Cl)ccc2n1C(c1ccccc1)c1ccccc1`, with 14.8 µM (active).

On to `NCCc1ccc(O)c(O)c1`, for which the Potency was 18.7 µM (active) and 7.5 µM (active). With `NS(=O)(=O)c1cc2c(cc1Cl)NC=NS2(=O)=O`, the Potency result was “inactive”.

On to `CS(=O)(=O)c1cccc(CNc2nc(Nc3ccc4c(c3)CCC(=O)N4)ncc2C(F)(F)F)c1`, for which the Potency was 7.43 µM (active). Turning to `CCOc1cc(C=C2C(=O)N(c3ccccc3)N=C2C)cc(Cl)c1OCC(=O)OC`, the Potency was 11.8 µM (active). In the case of `CCCS(=O)(=O)Nc1ccc(F)c(C(=O)c2c[nH]c3ncc(-c4ccc(Cl)cc4)cc23)c1F`, the Potency was 10.5 µM (active). To `CS(=O)(=O)Oc1ccc2c(NC(N)=O)c(C(=O)c3ccc(Cl)cc3Cl)oc2c1` belongs 1.48 µM (active); to `OCCn1cc(-c2cnc3nnn(Cc4ccc5ncccc5c4)c3n2)cn1`, “inactive”; to `OC[C@H](Cc1ccccc1)Nc1nc(Oc2ccc3c(c2)CCC3)nc2c1ncn2Cc1ccc(-c2ccccc2)cc1`, 1.87 µM (active). With `CC(C[N+](C)(C)C)OC(N)=O` (stereo not given), the Potency entry was “inactive”.
